From PubChem BioAssay AID1970 (National Center for Advancing Translational Sciences (NCATS), 2009) come the findings set out here.

Molecules are shown by their SMILES. Records with an inconclusive call do not appear. The source made the active and inactive calls. The call rests on the fitted dose curve; in most records, active means well fitted inhibition curve with a large enough effect; inconclusive means small, poorly fitted or top-dose-only effect; inactive means flat fitted curve, though single readings scatter.

This assay deals with Dual specificity protein kinase CLK4 (Homo sapiens) (UniProt Q9HAZ1). Nature of the assay: Confirmation Assay for Inhibitors of CDC-like Kinase 4 (Kinase-Glo Assay). Particulars: recombinant Clk4, Kinase-Glo ATP depletion luminescence; series mostly up to 47.7 µM. A digest of the protocol: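 RS repeat peptide (100 uM) and ATP (1 uM) phosphorylated by 25 nM Clk4 (final) in Tris pH 7.5 with MgCl2, EGTA, DTT and Triton X-100. After 4.5 h at room temperature, remaining ATP read as Kinase-Glo luminescence.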
Dual specificity protein kinase CLK4 (Homo sapiens), sequence (Q9HAZ1 whole entry, looked up): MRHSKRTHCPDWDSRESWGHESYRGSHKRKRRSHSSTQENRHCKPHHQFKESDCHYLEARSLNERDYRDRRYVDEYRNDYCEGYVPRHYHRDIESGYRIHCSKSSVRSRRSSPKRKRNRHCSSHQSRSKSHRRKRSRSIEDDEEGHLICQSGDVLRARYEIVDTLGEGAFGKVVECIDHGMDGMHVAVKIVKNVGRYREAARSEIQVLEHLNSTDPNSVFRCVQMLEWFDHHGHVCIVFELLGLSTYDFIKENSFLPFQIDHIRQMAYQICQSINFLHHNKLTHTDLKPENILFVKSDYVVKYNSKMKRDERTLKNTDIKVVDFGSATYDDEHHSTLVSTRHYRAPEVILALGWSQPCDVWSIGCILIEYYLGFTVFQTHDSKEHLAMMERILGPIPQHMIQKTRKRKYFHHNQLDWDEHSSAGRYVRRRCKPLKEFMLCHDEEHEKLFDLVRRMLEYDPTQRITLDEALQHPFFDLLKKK
As for `c1nc(N2CCC(N3CCCC3)CC2)c2cc(-c3ccc4c(c3)OCO4)ccc2n1`, the Potency is 4.63 µM (active).

Regarding `c1nc(NCC2CCCO2)c2ccc(-c3ccc4c(c3)OCO4)cc2n1` (stereo unspecified), the Potency was 8.44 µM (active). In the case of `CN(Cc1ccco1)c1ncnc2ccc(-c3ccoc3)cc12` it was 0.316 µM (active); in that of `c1nc(OCc2cnc[nH]2)c2cc(-c3ccc4c(c3)OCO4)ccc2n1`, 6.54 µM (active); in that of `Cn1ccc2cc(-c3ccc4ncnc(NCc5cccnc5)c4c3)ccc21`, 12.6 µM (active).

On to `Cc1csc(CNc2ncnc3ccc(-c4ccc5c(ccn5C)c4)cc23)c1`, for which the Potency was 35.5 µM (active). In the case of `c1cncc(-c2ccc3ncnc(NCc4ccc5c(c4)OCO5)c3c2)c1` it was 6.31 µM (active); in that of `Cc1ccc(CNc2ncnc3ccc(-c4ccc5c(c4)OCO5)cc23)s1`, 0.189 µM (active); in that of `Cc1csc(CNc2ncnc3ccc(-c4cccnc4)cc23)c1`, 4.47 µM (active). As to `Cn1ccc2cc(-c3ccc4ncnc(NCc5cccs5)c4c3)ccc21`, the Potency was 31.6 µM (active). In the case of `COc1cccc(-c2ccc3ncnc(NCc4cccc(F)c4)c3c2)c1` it was 0.631 µM (active); in that of `Cc1cccc(-c2ccc3ncnc(NCc4cccs4)c3c2)c1`, 7.08 µM (active). In the case of `Cc1csc(CNc2ncnc3ccc(-c4ccc5c(c4)OCCO5)cc23)c1` it was 0.447 µM (active); in that of `COc1cccc(-c2ccc3ncnc(NCc4cccc(C)c4)c3c2)c1`, 0.891 µM (active).

Consider `Clc1cccc(-c2ccc3ncnc(NCc4cccs4)c3c2)c1`, for which the Potency was 7.94 µM (active).

For the molecule `c1cncc(CNc2ncnc3ccc(-c4ccco4)cc23)c1`, the Potency was 6.31 µM (active).
